Our source for the Potency values is PubChem BioAssay (Tox21).

Where “and” joins values, the source holds several entries; their conditions need not be identical. Identical values can stand only once. Results filed as inconclusive are left out. The source holds several records for some structures; these can differ, active in one and inactive in another. Calls of active or inactive are those of the source. Unless noted, calls come from the whole dose curve; as a rule, active = well fitted curve in the direction sought with a large enough effect in the repeat runs; inconclusive = weak or mixed curves; inactive = no such curve, though single readings can be large; an effect the other way counts as inactive or inconclusive.

A short description of assay [1]: A CellTox Green Cytotoxicity Assay to monitor cytotoxicity in HepG2 cells - 0 hour (AID 1224882). Note: nearly all actives have a fitted effect of over 35% in size. Note: potency is the fitted concentration of half-maximal effect. The method, boiled down:
(§1)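 Fluorescent DNA-binding dye, 600 HepG2 cells/well, 5 h preincubation then compound in DMSO; same plates read at 0–40 h, 37 C.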

The nature of assay [2]: A CellTox Green Cytotoxicity Assay to monitor cytotoxicity in HepG2 cells - 32 hour (AID 1224883). Note: nearly all actives have a fitted effect of over 50% in size. Note: potency is the fitted concentration of half-maximal effect. The method, boiled down:
as §1

Assay [3] in a line: A CellTox Green Cytotoxicity Assay to monitor cytotoxicity in HEK293 cells - 8 hour (AID 1224884). Note: nearly all actives have a fitted effect of over 35% in size. Note: potency is the fitted concentration of half-maximal effect. The essentials: (§2)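 Homogeneous no-lysis format: HEK293 cell suspension mixed with CellTox Green reagent, seeded, incubated 5 h at 37 C/5% CO2, then dosed by pintool with compound in DMSO.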
Assay [4] in a line: qHTS RealTime-Glo MT Cell Viability Assay in HepG2 cells - 16 hour (AID 1224885). Note: nearly all actives have a fitted effect of over 50% in size. The essentials:
(§3)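 HepG2 cells were seeded at 600 cells/well together with NanoLuc luciferase and a cell-permeant prosubstrate, preincubated 5 h at 37 C/5% CO2, then pin-dosed with compounds in DMSO. Nonlytic luminescence from viable cells was read at each time point.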
(In general: qHTS replaces the single test concentration by a dilution series.)

Assay [5] is described as follows: qHTS RealTime-Glo MT Cell Viability Assay in HEK293 cells - 24 hour (AID 1224886). Note: nearly all actives have a fitted effect of over 50% in size. Note: potency is the fitted concentration of half-maximal effect. The method, boiled down: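 HEK293 cells were seeded at 600 cells/well together with NanoLuc luciferase and cell-permeant prosubstrate, preincubated 5 h at 37 C/5% CO2, then given compound in DMSO by pintool. Luminescence from viable-cell prosubstrate reduction was read repeatedly over 40 h.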

Assay [6] in a line: qHTS RealTime-Glo MT Cell Viability Assay in HEK293 cells - 8 hour (AID 1224887). Note: top concentration of the series differs between compounds; nearly all actives have a fitted effect of over 50% in size. The method, boiled down:
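Measured as luminescence from the same continuously cultured HEK293 wells at successive time points (0, 8, 16, 24, 32, 40 h) after compound addition. Reagent present from seeding; dosing at 5 h; incubation 37 C.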

Assay [7] can be described thus: A CellTox Green Cytotoxicity Assay to monitor cytotoxicity in HEK293 cells - 16 hour (AID 1224888). Note: nearly all actives have a fitted effect of over 35% in size. The method, boiled down: as §2
Assay [8] in a line: A CellTox Green Cytotoxicity Assay to monitor cytotoxicity in HepG2 cells - 8 hour (AID 1224890). Note: nearly all actives have a fitted effect of over 45% in size. Note: potency is the fitted concentration of half-maximal effect. The method, boiled down: as §1
Assay [9] is described as follows: qHTS assay to identify small molecule antagonists of the estrogen receptor alpha (ER-alpha) signaling pathway using the BG1 cell line in the presence of 0.1 nM 17-beta-estradiol - cell viability counter screen (AID 1259241). Note: nearly all actives have a fitted effect of over 40% in size. The essentials:
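Live-cell protease activity (CellTiter-Fluor fluorescence, 30 min) was read in the same wells after VM7Luc4E2 cells had been exposed to compounds with 0.1 nM 17beta-estradiol for 22 hr at 37C.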

A short description of assay [10]: qHTS assay to identify small molecule antagonists of the androgen receptor (AR) signaling pathway using the MDA cell line in the presence of 0.5 nM R1881 - cell viability counter screen (AID 1259242). Note: nearly all actives have a fitted effect of over 45% in size. The essentials:
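Human breast carcinoma MDA-kb2 cells, cultured without CO2, receive compounds alongside 0.5 nM (final) R1881 agonist. After 16 hr at 37C, viability is taken as live-cell protease signal.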

Assay [11] has as its target Estrogen receptor (Homo sapiens) (UniProt P03372). The assay is described as follows: qHTS assay to identify small molecule antagonists of the estrogen receptor alpha (ER-alpha) signaling pathway using the BG1 cell line in the presence of 0.1 nM 17-beta-estradiol (AID 1259244). Note: nearly all actives have a fitted effect of over 50% in size. Note: potency is the fitted concentration of half-maximal effect. The method, boiled down:
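Seeding of stripped-serum-adapted VM7Luc4E2 cells, 24 h attachment, compound transfer, then 0.1 nM final 17beta-estradiol; after 22 h incubation, ONE-Glo reagent and luminescence reading.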

Assay [12] can be described thus: qHTS assay to identify small molecule phospholipidosis (PLD) inducers (AID 1259344; active = well fitted curve in the direction sought with a large enough effect; an effect the other way counts as inactive or inconclusive). The method, boiled down: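 After 4 h attachment on collagen I, HepG2 cells were dosed with compound alongside LipidTOX Red, kept 24 h at 37 C, fixed, and imaged for lamellar phospholipid pits.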
A short description of assay [13]: qHTS assay to identify small molecule HDAC inhibitors (AID 1259364).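 Note: wild-type HCT-116 cells with endogenous class I/II HDAC activity; top concentration of the series differs between compounds; nearly all actives have a fitted effect of over 45% in size.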 The essentials:
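After a 2 hr compound incubation (37C, 5% CO2), HCT-116 cells seeded at 1,500/well the day before received HDAC-Glo reagent; signal read as luminescence after 30 min at room temperature.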

Assay [14] can be described thus: qHTS assay to identify small molecule HDAC inhibitors - cell viability counter screen (AID 1259365). The essentials:
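HCT-116 (wild type), 1,500 cells/well, overnight 37C/5% CO2; compound in DMSO 2hr; CellTiter-Glo 30min RT; luminescence read.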

Assay [15] is described as follows: qHTS assay to identify small molecule agonists of the sonic hedgehog signaling (Shh) pathway - cell viability counter screen (AID 1259366). Note: nearly all actives have a fitted effect of over 50% in size. Note: potency is the fitted concentration of half-maximal effect. The essentials: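 CellTiter-Fluor fluorescence read-out, 1 hr at 37C, added after 23hr compound exposure. Cells: 3T3 Gli1-Luc, an NIH/3T3 clone with stably integrated Gli1-Luc reporter, plated 4hr before compound.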
Assay [16] in a line: qHTS assay to identify small molecule antagonists of the sonic hedgehog signaling (Shh) pathway - cell viability counter screen (AID 1259367). Note: nearly all actives have a fitted effect of over 55% in size. Note: potency is the fitted concentration of half-maximal effect. The essentials:
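Conditioned medium drove Shh signaling in 3T3 Gli1-Luc cells exposed to compounds at 37C and 5% CO2. Viability was determined from CellTiter-Fluor fluorescence, with reagent incubated 1 hr after 23 hr of treatment.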

Assay [17] is described as follows: qHTS assay to identify small molecule agonists of the sonic hedgehog signaling (Shh) pathway (AID 1259368; calls by dose curve;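 note: NIH/3T3-derived 3T3Gli1-Luc cells carrying a stable Gli1-driven firefly luciferase reporter; series mostly up to about 92 µM; nearly all actives have a fitted effect of over 15% in size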). The essentials:
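Stable NIH/3T3 Gli1-Luc reporter clone; 24 hr cpd exposure after a 4 hr settling period; luminescence endpoint.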

Assay [18] in a line: qHTS assay to identify small molecule antagonists of the sonic hedgehog signaling (Shh) pathway (AID 1259369; calls by dose curve; note: nearly all actives have a fitted effect of over 45% in size; note: potency is the fitted concentration of half-maximal effect). The method, boiled down:
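Gli1 transcriptional reporter (firefly Luc) in NIH/3T3 background, conditioned-medium activated. 24hr exposure, luminescence endpoint.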

A short description of assay [19]: qHTS RealTime-Glo MT Cell Viability Assay in HepG2 cells - 0 hour (AID 1224889). Note: nearly all actives have a fitted effect of over 50% in size. The method, boiled down: as §3
The target of assay [20] is Androgen receptor (Homo sapiens) (UniProt P10275). The assay is described as follows: qHTS assay to identify small molecule antagonists of the androgen receptor (AR) signaling pathway using the MDA cell line in the presence of 0.5 nM R1881 (AID 1259243). Note: nearly all actives have a fitted effect of over 50% in size. Note: potency is the fitted concentration of half-maximal effect. The essentials: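 Cells: MDA-kb2 (MMTV-luc). Stimulus: 0.5 nM R1881. Time: 16 hr, 37C, no CO2. Detection: ONE-Glo luminescence after 30 min at RT.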
Chain of Androgen receptor (Homo sapiens) (P10275 whole entry, looked up): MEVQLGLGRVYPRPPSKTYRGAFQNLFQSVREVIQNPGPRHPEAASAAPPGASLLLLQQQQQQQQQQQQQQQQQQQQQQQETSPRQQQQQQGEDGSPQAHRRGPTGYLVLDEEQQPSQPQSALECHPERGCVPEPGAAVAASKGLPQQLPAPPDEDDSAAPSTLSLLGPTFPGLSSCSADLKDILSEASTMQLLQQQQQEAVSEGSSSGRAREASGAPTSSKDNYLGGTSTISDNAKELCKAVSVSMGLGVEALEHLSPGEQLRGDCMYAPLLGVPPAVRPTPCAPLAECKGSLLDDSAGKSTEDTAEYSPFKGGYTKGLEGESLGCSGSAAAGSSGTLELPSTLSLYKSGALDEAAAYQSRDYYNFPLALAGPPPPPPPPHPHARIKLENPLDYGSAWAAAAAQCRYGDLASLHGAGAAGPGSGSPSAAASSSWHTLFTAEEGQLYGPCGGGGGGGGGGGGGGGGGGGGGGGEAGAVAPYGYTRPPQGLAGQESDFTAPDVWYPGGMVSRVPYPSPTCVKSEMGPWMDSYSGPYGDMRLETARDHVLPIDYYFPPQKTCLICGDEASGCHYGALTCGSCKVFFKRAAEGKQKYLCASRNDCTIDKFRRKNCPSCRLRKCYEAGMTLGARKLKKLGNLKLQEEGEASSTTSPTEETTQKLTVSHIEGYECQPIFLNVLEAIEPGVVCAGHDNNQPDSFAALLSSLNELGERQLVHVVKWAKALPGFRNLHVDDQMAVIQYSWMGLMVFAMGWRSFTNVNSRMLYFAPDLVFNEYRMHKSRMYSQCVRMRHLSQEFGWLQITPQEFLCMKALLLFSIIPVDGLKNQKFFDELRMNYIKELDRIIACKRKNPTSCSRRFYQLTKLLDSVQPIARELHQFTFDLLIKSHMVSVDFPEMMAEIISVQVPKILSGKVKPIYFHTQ

Chain of Estrogen receptor (Homo sapiens) (P03372 whole entry, looked up): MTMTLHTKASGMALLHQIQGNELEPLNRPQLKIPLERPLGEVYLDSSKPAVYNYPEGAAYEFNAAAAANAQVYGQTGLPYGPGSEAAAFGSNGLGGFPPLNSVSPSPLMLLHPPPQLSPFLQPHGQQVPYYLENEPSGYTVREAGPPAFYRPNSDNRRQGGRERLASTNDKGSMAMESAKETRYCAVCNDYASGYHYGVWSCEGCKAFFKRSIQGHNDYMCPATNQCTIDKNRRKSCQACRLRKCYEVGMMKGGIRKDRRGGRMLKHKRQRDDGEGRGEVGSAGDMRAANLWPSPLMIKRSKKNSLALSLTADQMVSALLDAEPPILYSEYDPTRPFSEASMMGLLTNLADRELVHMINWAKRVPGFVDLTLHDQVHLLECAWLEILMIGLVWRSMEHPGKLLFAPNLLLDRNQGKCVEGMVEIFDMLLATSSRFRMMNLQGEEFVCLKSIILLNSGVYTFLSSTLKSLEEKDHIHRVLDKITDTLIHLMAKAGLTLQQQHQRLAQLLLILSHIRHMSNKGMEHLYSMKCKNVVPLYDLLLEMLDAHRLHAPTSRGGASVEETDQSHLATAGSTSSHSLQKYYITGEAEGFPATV

Regarding `CC(=O)N[C@@H](CS)C(=O)O`, the Potency result in [1], in assay [2], in [3], in [4], in [5] and in assay [6] was “inactive” each time. In addition, the Potency result in assay [7], in assay [8], in [9], in assay [10], in [11] and in assay [12] was “inactive” in each case. For the same compound, the Potency result in assay [13], in assay [14], in assay [15], in [16], in assay [17] and in [18] was “inactive” in each case.

With `Oc1c(Cl)cc(Cl)cc1Sc1cc(Cl)cc(Cl)c1O`, the Potency result in [1] is “inactive and 43.6 µM (active)”; in assay [2] it was 44.4 µM (active) and 43.6 µM (active) and inactive; in [3], “inactive and 43.6 µM (active)”; in assay [5], 21.9 µM (active); in [8], “inactive and 43.6 µM (active)”; in [11], 12.2 µM (active) and 17.5 µM (active) and 15.4 µM (active). Further, in assay [16], the Potency was 27.4 µM (active) and inactive. For the same compound, the Potency entry in [4], in assay [6], in assay [19], in [9], in [12] and in assay [13] was “inactive” throughout. The Potency entry in assay [14], in assay [15] and in assay [17] was “inactive” each time.

Turning to `CCCOC(=O)c1cc(O)c(O)c(O)c1`, the Potency result in assay [1], in assay [2], in [3], in assay [4], in assay [7] and in assay [8] was “inactive” throughout. Also, the Potency result in assay [9], in assay [11], in assay [12], in assay [13], in [14] and in assay [16] was “inactive” each time. The Potency entry in assay [17] is “inactive”. In addition, the Potency is 43.1 µM (active) in assay [15] and 12.1 µM (active) in [18].

Regarding `BrC1CCC(Br)C(Br)CCC(Br)C(Br)CCC1Br` (configuration not stated), the Potency entry in assay [1], in assay [2], in assay [3], in assay [5], in [6] and in [7] was “inactive” throughout. For the same compound, the Potency entry in assay [19], in [8], in [9], in assay [10], in assay [20] and in assay [11] was “inactive” in each case. Further, the Potency entry in [13], in [14], in assay [15], in assay [16] and in assay [17] was “inactive” throughout. Also, the Potency in assay [18] is 32.6 µM (active).

For the compound `N[C@@H]1CONC1=O`, the Potency entry in assay [3], in [4], in assay [5], in assay [6], in [7] and in assay [19] was “inactive” in each case. Moreover, the Potency result in assay [9], in assay [10], in assay [12], in assay [13], in assay [14] and in [15] was “inactive” throughout. Also, the Potency entry in assay [16], in assay [17] and in [18] was “inactive” each time.

As for `CCCCC/C=C/CC1CC(=O)OC1=O` (configuration not stated), the Potency result in assay [1], in [2], in assay [3], in assay [4], in assay [5] and in assay [6] was “inactive” in each case. Besides, the Potency entry in assay [19], in assay [8], in assay [9], in assay [11], in assay [15] and in [16] was “inactive” in each case. Further, the Potency entry in assay [17] and in [18] was “inactive” throughout.

In the case of `CCc1ccc(C(c2ccc(CC)cc2)C(Cl)Cl)cc1`, the Potency entry in assay [1], in assay [2], in assay [3], in [4], in assay [6] and in assay [7] was “inactive” each time. Moreover, the Potency result in assay [19], in assay [8], in [9], in [10], in assay [11] and in assay [13] was “inactive” in each case. Besides, the Potency entry in [15], in [16] and in assay [18] was “inactive” each time. For the same compound, the Potency in [20] is 49.3 µM (active).

With `CCC(C)(C)C(=O)O[C@H]1C[C@@H](C)C=C2C=C[C@H](C)[C@H](CC[C@@H]3C[C@@H](O)CC(=O)O3)[C@H]21`, the Potency result in [1], in assay [3], in assay [7], in assay [8], in assay [9] and in [11] was “inactive” each time. In addition, the Potency result in assay [12], in assay [13], in assay [14], in [15], in assay [16] and in [17] was “inactive” in each case. In addition, the Potency in assay [2] is 38.9 µM (active) and 9.52 µM (active).

For `COC(=O)c1cccc(C(=O)OC)c1`, the Potency entry in [1] was “inactive and 38.9 µM (active)”; in assay [2] it was “inactive and 24.5 µM (active)”; in assay [3], “inactive and 43.6 µM (active)”; in [8], “inactive and 43.6 µM (active)”. The Potency entry in [4], in assay [5], in [6], in assay [19], in [9] and in assay [10] was “inactive” in each case. The Potency result in assay [20], in [11], in assay [13], in assay [14], in assay [15] and in [16] was “inactive” in each case. Also, in assay [18], the Potency result was “inactive”.
